Bioassay records: PubChem, National Center for Advancing Translational Sciences (NCATS)
Hits are enriched below; roughly 6.8% of the tested compounds scored in any of these assays.
SW480 rereplic: A quantitative high throughput screen for small molecules that induce DNA re-replication in SW480 colon adenocarcinoma cells. SW480 DNA re-replication, Hoechst DNA content imaging, 48 h. Potency, µM (top dose mostly 46.1 µM), for inactives: at the highest dose re-replication activation, most hits filed as activators. 340,000 compounds, 1.8% hits. AID 624297, 2012; also: % of control where 0% means no effect; nearly all actives have a fitted effect of over 55% in size
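Hoechst fluorescence of nuclei (405 nm excitation, 500-530 nm emission) measured by plate-scanning imager after 48 hr compound exposure at 37 C; re-replication scored as increased number of nuclei with elevated intensity.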
PINK1 expr mod: A Quantitative High throughput Screen to Identify Chemical Modulators of PINK1 Expression | PINK1 immunofluorescence, high-content cytometry, 24 h | 410,000 compounds, 0.2% hits | Potency, µM (titrated, usually from 76.6 µM), for inactives: at the top dose activation (PINK1 increase), usual class: activators | AID 624263, 2012; active = well fitted activation curve with a large enough effect; inconclusive = small, poorly fitted or top-dose-only effect; cell line not stated here; also: % of control where 0% means no effect; nearly all actives have a fitted effect of over 65% in size
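Decision-based qHTS: stable cells, 24 h exposure to five compound concentrations, CCCP as control. Fixed cells stained for PINK1 plus nuclear, mitochondrial and cell markers, cytometer read.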
KB-V1 MDR tox: qHTS assay for MDR1-selective chemotherapeutics: Primary screen using the drug-selected MDR subline cells KB-V1 | KB-V1 MDR cells viability, CellTiter-Glo, 72 h | Potency, µM (doses to about 46.1 µM), most hits filed as cytotoxic | 400,000 compounds, 3.4% hits | AID 1347076, 2019; also: % is scaled to controls: 0 for no effect and ±100 for the full control effect; nearly all actives have a fitted effect of over 60% in size
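qHTS viability screen in drug-selected KB-V1 MDR cells: 72 h compound treatment at 37 degrees C, ATP luminescence end point.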
TSG101-PTAP inh: qHTS Assay for Iinhibitors of HIV-1 Budding by Blocking the Interaction of PTAP/TSG101; Tumor susceptibility gene 101 protein (Homo sapiens), Q99816; Fluorescence polarization, FITC-PTAP peptide / Tsg101 binding; 340,000 tested, under 10 active; Potency, µM (top dose mostly 115 µM), for inactives: at the top dose activity change, negative = inhibition, actives largely listed as inhibitors; active = well fitted inhibition curve with a large enough effect in the main read-out, with a control signal flat, not every such curve was filed as active; inconclusive = small, poorly fitted or top-dose-only effect, or effect the other way, or a change in a side signal; inactive = no such curve, though single readings can be large or run the other way; also: % of control where 0% means no effect
Target sequence (Q99816 whole entry, looked up): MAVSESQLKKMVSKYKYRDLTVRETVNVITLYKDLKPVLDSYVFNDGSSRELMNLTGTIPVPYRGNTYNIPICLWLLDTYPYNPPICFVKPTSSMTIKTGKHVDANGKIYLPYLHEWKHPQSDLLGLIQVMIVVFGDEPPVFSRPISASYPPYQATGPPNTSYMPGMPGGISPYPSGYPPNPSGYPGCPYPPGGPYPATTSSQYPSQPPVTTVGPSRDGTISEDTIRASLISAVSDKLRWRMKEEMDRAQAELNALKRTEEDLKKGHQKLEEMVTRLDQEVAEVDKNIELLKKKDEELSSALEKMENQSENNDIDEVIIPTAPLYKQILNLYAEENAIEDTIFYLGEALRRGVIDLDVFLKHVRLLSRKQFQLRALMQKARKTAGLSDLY
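Tsg101 binding domain (10 uM final) was mixed with compound and a FITC-labeled PTAP peptide (50 nM final) in HEPES pH 7.5 buffer with NaCl, Tween 20, EDTA and TCEP; fluorescence polarization was read after 20 min at r.t.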
MCF10A rerep: A quantitative high throughput screen for small molecules that induce DNA re-replication in MCF 10a normal breast cells; Potency, µM (titrated, usually from 46.1 µM), for the others: at the top dose activity, positive = re-replication, actives largely listed as activators; MCF 10A DNA re-replication, Hoechst nuclear intensity, 48 h; 350,000 compounds, 2.9% hits; also: % of control where 0% means no effect; nearly all actives have a fitted effect of over 50% in size
KB-3-1 tox: qHTS assay for MDR1-selective chemotherapeutics: Primary screen using the parental adenocarcinoma cell KB-3-1; AID 1347075, 2019; Potency, µM (highest dose often 46.1 µM), most hits filed as cytotoxic; KB-3-1 viability, CellTiter-Glo ATP luminescence, 72 h; 400,000 compounds, 1.4% hits; also: % is scaled to controls: 0 for no effect and ±100 for the full control effect; nearly all actives have a fitted effect of over 60% in size
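Screening of KB-3-1 cells (DMEM, 10% FBS, phenol-red free) ran from lowest to highest compound concentration; after 72 h at 37 °C viability was read luminescently and curves fitted.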
* marks the source's active call; other numbers are inactive results; i = inactive; ? = inconclusive; . = no result given; [ ] = dose if it differs, or a comment. Unless noted, calls follow the shape of the dose curve; as a rule, active = well fitted curve in the direction sought with a large enough effect; inconclusive = small, poorly fitted or top-dose-only effect, or another doubt; inactive = no such curve, though single readings can be large; an effect the other way counts as inactive or inconclusive. Potency is read from the fitted curve at half-maximal effect.

SMILES | SW480 rereplic | PINK1 expr mod | KB-V1 MDR tox | TSG101-PTAP inh | MCF10A rerep | KB-3-1 tox
O=C1CCN(CCc2ccccc2)CCN1[C@H](CSc1ccc(Br)cc1)Cc1ccccc1 | 0% | 14% | i | . | ? | ?
Cc1csc(NC(=S)NC(=O)c2ccccc2)n1 | -6% | 0% | i | -1% | -7% | i
O=C(Nc1ccc(N2CCOCC2)nc1)c1ccc(C(F)(F)F)cc1 | -6% | 3% | 8.2µM* | -1% | -2% | ?
O=C1N=C(N2CCOCC2)S/C1=C\c1cccs1 | -8% | -1% | i | -2% | 1% | i
Cc1nc2nc(SCC(=O)N(C)Cc3ccccc3)nn2c(C)c1Cc1ccccc1Cl | . | -1% | i | . | . | i
CCn1c(CN2CCCCC2)nc2cc(NC(=O)COc3ccc(C(C)(C)C)cc3)ccc21 | . | 0% | i | . | . | i
CCCCOC(=O)c1ccc(NC(=O)CC2NCCNC2=O)cc1 (stereo not given) | . | 0% | ? | . | . | i
COC(=O)c1ccc(OCC(O)Cn2nnc3ccccc32)cc1 (stereo not given) | -6% | 0% | 23µM* | -1% | 0% | i
Cc1ccc(NC(=O)CN2C(=O)CCc3cc(S(=O)(=O)N4CCCCC4)ccc32)cc1N(C)C | . | 4% | ? | . | . | ?
CCOC(=O)COc1ccc2c3c(c(=O)oc2c1C)CCC3 | -3%[9.22 µM] | -1% | i | -6% | ? | i
NNC(=O)c1oc2nc(-c3ccco3)cc(-c3ccco3)c2c1N | 0% | 2% | i | -2% | ? | i
O=C(Nc1cc(C(F)(F)F)ccc1Cl)c1cc(S(=O)(=O)NCc2ccccc2)ccc1F | . | 10% | i | . | . | i
O=C(Cc1ccccc1)NNc1c2ccccc2nc2ccccc12 | -20% | 5% | i | -3% | -8% | i
COc1cccc(NC(=O)c2ccc(S(=O)(=O)NCc3cccnc3)cc2)c1 | -18% | 0% | 18µM* | -4% | 1% | i
CCC1CCCCN1C(=O)Cn1c(=O)n(CCCCCC(=O)NCc2ccccc2Cl)c(=O)c2sccc21 (stereo not given) | . | 0% | . | . | . | .
O=C(NCc1nnc2n1CCN(C(=O)c1cccc(Cl)c1)CC2)C1CC1 | . | 1% | . | . | . | .
O=C1c2ccccc2-c2onc3ccc(NCc4ccco4)c1c23 | ? | ? | 10µM* | ? | -3% | i
O=C(CSc1ncccn1)N1CCN(C(=O)CSc2ncccn2)CC1 | -6% | 3% | i | -2% | -5% | i
CC1Cc2ccccc2N1C(=O)c1ccc(N2CCCCC2)c([N+](=O)[O-])c1 (stereo not given) | 22% | 3% | 13µM* | 0% | 12% | i
Cc1ccc(NC(=O)C(=O)NCC(c2ccc3c(c2)OCO3)N2CCN(C)CC2)c(C)c1 (stereo not given) | . | -2% | i | . | . | i
CC1Cc2ccccc2N1C(=S)NC(=O)c1cccc(Br)c1 (stereo not given) | 18% | 16% | ? | 3% | 18% | ?
COc1cc(C2CC(c3cccs3)=NN2C(=O)CCl)ccc1OC(F)F (stereo not given) | 25% | -2% | 15µM* | 1% | 16µM* | ?
O=S(=O)(Nc1cccnc1)c1cccc(C(F)(F)F)c1 | -1% | -1%[38.3 µM] | i | -3% | -9% | i
CCOC(=O)N1CC=C2C(C#N)=C(N)C(C#N)(C#N)[C@H](c3ccc(OCC)c(OCC)c3)[C@H]2C1 | 4% | 12%[38.3 µM] | 8.2µM* | -5% | 0% | i
CNCc1ccccc1Sc1ccc(O)c(O)c1 | ? | 2% | 23µM* | 0% | ? | i
